3T3 cytotox: NIH 3T3 cell cytotoxicity. NIH 3T3 viability, CellTiter-Glo ATP luminescence, 48-72 h. Potency, µM (highest dose often 96.7 µM), actives largely listed as inhibitors. actives 4.3% (n = 94,000); further: nearly all actives have a fitted effect of over 55% in size
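Cytotoxicity is measured as loss of cellular ATP: NIH 3T3 cells (400/well) are exposed to compound for 48 or 72 hr at 37 °C, then CellTiter-Glo luminescence is imaged after 10 min at room temperature.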
FLuc inh: Photinus pyralis luciferase inhibition. actives 2.5% (n = 76,000). purified P. pyralis luciferase, luminescence, biochemical. P08659. AID 1347043. Potency, µM (series often up to 115 µM), actives largely listed as inhibitors; further: nearly all actives have a fitted effect of over 65% in size
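Biochemical qHTS: compound (6-point titration) added to 10uM D-luciferin plus 10uM ATP in Tris acetate pH 7.5 buffer with Mg, Tween-20 and BSA, then purified enzyme at 10nM; light output imaged.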
hNpr1 antagonist: antagonists of human natriuretic peptide receptor Npr1 | Potency, µM (top dose mostly 46.3 µM), actives largely listed as inhibitors | actives 1.6% (n = 76,000) | HEK293 hNpr1 GloSensor cGMP, ANP-stimulated luminescence; calls by dose curve; further: nearly all actives have a fitted effect of over 60% in size
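HEK293 cells stably expressing human Npr1 and cGMP GloSensor pGS-40F, loaded 2 h with 2% GloSensor reagent, given compound 30 min at room temperature. Luminescence read before and 20 min after 0.1 nM hNppA.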
GPT2 inh: GPT2 alanine aminotransferase inhibition; Q8TD30; actives 0.25% (n = 100,000); Recombinant GPT2, coupled pyruvate oxidase/HRP Amplex Red fluorescence; Potency, µM (top dose mostly 57.7 µM), actives largely listed as inhibitors; further: nearly all actives have a fitted effect of over 60% in size
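Inhibition is scored from Amplex Red fluorescence generated when pyruvate oxidase and HRP act on pyruvate released by GPT2. Reactions contain 10ng/uL enzyme, 250uM a-KG and 2mM L-alanine and run 30 min at room temperature.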
HEK cytotox: cytotoxic compounds in HEK 293 cells; HEK 293 viability, ATP luminescence (CellTiter-Glo), 48-72 h; AID 1345083; Potency, µM (highest dose often 115 µM), usual class: inhibitors; actives 6.6% (n = 94,000); further: nearly all actives have a fitted effect of over 60% in size
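HEK 293 cells at 250 cells/well were exposed to compounds by pintool transfer for 48 or 72 hr at 37 degree Celsius, 5% CO2. Viability was read as ATP-coupled luminescence with CellTiter-Glo after 10 min at room temperature.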
Of the large screens only hits and unclear results are named; the others gave an inactive call. Hits are enriched below; roughly 10% of the tested compounds scored in any of these assays. Unless noted, the call rests on the fitted dose curve; in most records, active means well fitted curve in the direction sought with a large enough effect; inconclusive means small, poorly fitted or top-dose-only effect, or another doubt; inactive means no such curve, though single readings can be large; an effect the other way counts as inactive or inconclusive.

O=C(COc1ccccc1)N1CCCC1c1nc(CCOCC2CCOCC2)no1 (centres undefined)	none (no result: FLuc inh, hNpr1 antagonist)
O=C(c1ccc(-c2ncc3cnc(C4=CCOCC4)cn23)cc1)N1CC[S+](=O)([O-])CC1	3T3 cytotox inconclusive
CN1CC2(CCCN(CC3CC3)C2)c2cc(C(=O)NCCc3ccccn3)ccc21 (centres undefined)	HEK cytotox inconclusive
Cc1cccc(Cl)c1NC(=O)CN1C(=O)NC(c2ccc(Cl)cc2)C2=C1COC2=O (centres undefined)	3T3 cytotox inconclusive, HEK cytotox 31.6µM
O=C1N(c2ccccc2)c2ccccc2C12CCN(Cc1ccsc1)C2 (centres undefined)	3T3 cytotox inconclusive, HEK cytotox inconclusive (no result: FLuc inh, hNpr1 antagonist)
O=C1CCCN1CC(=O)N1CCC(C2CCN(Cc3cccc(F)c3F)CC2)C1 (centres undefined)	none
Cc1nn(-c2ccccc2)c2c1C(C1CC1)N(C1CCCN(C(=O)c3ccccc3)C1)C2=O (centres undefined)	HEK cytotox inconclusive (no result: FLuc inh, hNpr1 antagonist, GPT2 inh)
O=C(NCc1cccc(Cl)c1)C1CCN(C(=O)c2ncn3c2COC(c2ccc(F)cc2)C3)CC1 (centres undefined)	FLuc inh 25µM, GPT2 inh inconclusive
COc1ccc(CN2CCNc3cc(Nc4cccnc4)ncc3C2)cc1O	3T3 cytotox inconclusive, HEK cytotox inconclusive
O=C(Nc1cnc(-c2ccc(F)cc2)nc1)c1ccco1	FLuc inh 3.5µM, HEK cytotox inconclusive
Cc1ccccc1CCN1CCCC(CN(C)C(=O)Nc2ccccc2C)C1 (centres undefined)	none
O=C(Nc1ccc(F)cc1)C1CCN(c2nc3ncccc3o2)CC1	none (no result: FLuc inh, hNpr1 antagonist)
c1ccc(Cn2cc(CN3CCCOCC3)c(-c3cc4ccccc4o3)n2)cc1	3T3 cytotox inconclusive, FLuc inh 35µM, HEK cytotox inconclusive
CCN1CCN(CCNC(=O)c2cc(-c3ccc(Cl)cc3)cn2C)CC1	3T3 cytotox inconclusive, HEK cytotox 25µM
Cn1ncc2c(C(=O)NC3CC3)cc(-c3ccccc3C(F)(F)F)nc21	3T3 cytotox inconclusive (no result: FLuc inh, hNpr1 antagonist, GPT2 inh)
COCC(=O)NC[C@@H]1C=C(C)[C@H](Cc2nc3ccccc3n2C)C[C@H]1C(C)C	3T3 cytotox 50.1µM, hNpr1 antagonist inconclusive, HEK cytotox 56.2µM
CN(C)C(=O)NC1CCCN(c2ccc3nnc(-c4ccccc4)n3n2)C1 (centres undefined)	3T3 cytotox 45µM, HEK cytotox inconclusive (no result: FLuc inh, hNpr1 antagonist, GPT2 inh)
Cc1cc(C)c(CNC(=O)c2nc(-c3cccc(F)c3)cc3c2ccn3C(C)C)c(=O)[nH]1	3T3 cytotox inconclusive, HEK cytotox 32µM
CC(C)C(=O)N1CCN(c2nc3c(s2)CC(C(=O)NCCc2cccs2)CC3)CC1 (centres undefined)	HEK cytotox 79µM
N#Cc1cccc(CN2CCc3ncc(C(=O)NCCOc4ccccc4)n3CC2)c1	3T3 cytotox 28.2µM, hNpr1 antagonist inconclusive, HEK cytotox 28.2µM
O=C(c1ccc(F)cc1)N1CCN(C(=O)c2nc3cccnc3n(Cc3ccccc3)c2=O)CC1	none (no result: FLuc inh, hNpr1 antagonist)
COc1cc(NC(=O)Cn2ccn3nc(-c4ccccc4)c(CO)c3c2=O)cc(OC)c1	none
Cc1oc(C(O)c2cncnc2)nc1C(=O)Nc1ccc(N2CCOCC2)cc1 (centres undefined)	3T3 cytotox inconclusive, FLuc inh 18µM
COCCNC(=O)Cc1c[nH]c2ncc(-c3ccccc3C)cc12	3T3 cytotox inconclusive, HEK cytotox inconclusive
C#CCNC[C@@H]1C=C(C)[C@H](Cc2nnc(Cc3c[nH]c4ccccc34)o2)C[C@H]1C(C)C	3T3 cytotox inconclusive, HEK cytotox 50µM
O=C(Cc1ccccc1)NCCC1CCN(C(=O)Nc2ccc(F)cc2)CC1	none
CO[C@H]1C(=O)N(C(C)C)[C@H]1C1CCN(C(=O)Cn2ccc(C)n2)CC1	FLuc inh 25.1µM
Cc1ccc(C(=O)N2CCN(c3nccc(Nc4ccccc4Cl)n3)CC2)cc1	3T3 cytotox inconclusive, HEK cytotox 22.4µM (no result: FLuc inh, hNpr1 antagonist)
CC(=O)NC[C@@H]1C=C(C)[C@H](Cc2nc3ccc(C)cc3[nH]2)C[C@H]1C(C)C	3T3 cytotox 70.8µM, hNpr1 antagonist inconclusive, HEK cytotox inconclusive
O=C(NCCc1ccccc1)C1CCN(c2cc(C(F)(F)F)ncn2)CC1	none
Cc1nc(-c2ccccc2)n(CC(=O)Nc2ccc(C(C)C)cc2)c(=O)c1CCO	3T3 cytotox inconclusive, HEK cytotox inconclusive
CCCCCNC(=O)C1CCCN1c1nccc(Nc2ccc(C)cc2)n1 (centres undefined)	3T3 cytotox inconclusive, HEK cytotox inconclusive (no result: FLuc inh, hNpr1 antagonist)
CCN1C(=O)CCc2cc(NC(=O)c3cncc(Br)c3)ccc21	HEK cytotox inconclusive
O=C(NCc1ccccc1F)c1noc(-c2ccc3c(c2)OCO3)n1	3T3 cytotox inconclusive, FLuc inh 32µM
O=C(NC1CCN(c2cc(-c3ccc(Cl)cc3)[nH]n2)CC1)c1ccncc1	3T3 cytotox inconclusive, hNpr1 antagonist inconclusive, HEK cytotox 28.2µM
O=C(NC1CC1)c1ccccc1OC1CN(Cc2cccc(C(F)(F)F)c2)C1	3T3 cytotox inconclusive, HEK cytotox 32µM
CC(C)c1ccc(CC(=O)N2CCCc3ncc(C(=O)NCC(C)(C)CO)cc32)cc1	HEK cytotox inconclusive
COc1ccc(CN2C(=O)[C@@H]3C[C@@H](CN3Cc3ccccc3C)Oc3ccccc32)cc1	3T3 cytotox inconclusive, HEK cytotox 71µM
c1ccc(CN2Cc3[nH]cnc3C[C@H]2c2nc(-c3ccccc3)no2)cc1	3T3 cytotox inconclusive, GPT2 inh inconclusive, HEK cytotox 71µM
COCC1CN(C2CCC2)CC12CCN(C(=O)CCCc1ccccc1)CC2 (centres undefined)	3T3 cytotox inconclusive, HEK cytotox 31.6µM (no result: FLuc inh, hNpr1 antagonist)
O=C(NCc1ccc(C(F)(F)F)cc1)c1nc2cccnc2n(CCc2ccccc2)c1=O	3T3 cytotox inconclusive, HEK cytotox inconclusive (no result: FLuc inh, hNpr1 antagonist)
Cn1ncc2c(C(=O)NCc3ccc(C(F)(F)F)cc3)cc(-c3ccccc3F)nc21	3T3 cytotox inconclusive, HEK cytotox 32µM (no result: FLuc inh, hNpr1 antagonist, GPT2 inh)
Cc1noc(C)c1-c1cc2c(c(-c3cccnc3)c1)C(=O)N(C)C2	3T3 cytotox inconclusive
